Reference: PubChem BioAssay (NCI)
The panel holds about 83,000 compounds, 20% with a hit somewhere; the sample as a whole holds those more often.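 Interpretation: 100, growth as untreated; towards 0, rising growth inhibition; 0, no net growth; 0 to -100, cell death. Compounds scoring below 10 were considered active.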 A number with no mark means an inactive call. Active and inactive are the calls of the source.

Columns and labels:
Test in all cases: NCI-60 one-dose screen, 48 h (100 = growth as untreated, 0 = no growth, -100 = all killed)
Details in all cases: 10 µM unless noted
HCT-15 colon = tested on: HCT-15 colon
HT29 colon = tested on: HT29 colon
SNB-19 CNS = tested on: SNB-19 CNS
U251 CNS = tested on: U251 CNS
PC-3 prostate = tested on: PC-3 prostate
SK-MEL-5 melanoma = tested on: SK-MEL-5 melanoma
UACC-62 melanoma = tested on: UACC-62 melanoma
LOX IMVI melanoma = tested on: LOX IMVI melanoma
SK-MEL-28 melanoma = tested on: SK-MEL-28 melanoma
SK-MEL-2 melanoma = tested on: SK-MEL-2 melanoma
EKVX NSCLC = tested on: EKVX NSCLC
SN12C renal = tested on: SN12C renal
UO-31 renal = tested on: UO-31 renal
TK-10 renal = tested on: TK-10 renal
ACHN renal = tested on: ACHN renal
CAKI-1 renal = tested on: CAKI-1 renal
A498 renal = tested on: A498 renal
CCRF-CEM leukemia = tested on: CCRF-CEM leukemia
MOLT-4 leukemia = tested on: MOLT-4 leukemia

| Structure (SMILES) | growth (HCT-15 colon) | growth (HT29 colon) | growth (SNB-19 CNS) | growth (U251 CNS) | growth (PC-3 prostate) | growth (SK-MEL-5 melanoma) | growth (UACC-62 melanoma) | growth (LOX IMVI melanoma) | growth (SK-MEL-28 melanoma) | growth (SK-MEL-2 melanoma) | growth (EKVX NSCLC) | growth (SN12C renal) | growth (UO-31 renal) | growth (TK-10 renal) | growth (ACHN renal) | growth (CAKI-1 renal) | growth (A498 renal) | growth (CCRF-CEM leukemia) | growth (MOLT-4 leukemia) |
| --- | --- | --- | --- | --- | --- | --- | --- | --- | --- | --- | --- | --- | --- | --- | --- | --- | --- | --- | --- |
| Cn1ccc(Nc2nccc(Oc3ccc(C(=O)Nc4cccc(F)c4)c(Cl)c3)n2)c1 | 91.9% | 100% | 77.6% | 96.2% | 63.6% | 39.5% | 66.8% | 91.9% | 96.6% | 58% | 47.1% | 73.4% | 62.6% | 54.4% | 44.7% | 69.6% | 46.9% | 58.4% | 83.3% |
| Cc1ccc(/C=C2\CN(C(=O)CCN3CCC(=NO)CC3)C/C(=C\c3ccc(C)cc3)C2=O)cc1 | -27.9% (active) | -42.8% (active) | 7.61% (active) | -49.6% (active) | 11.7% | -23.6% (active) | -50.8% (active) | -89.7% (active) | -17.5% (active) | 91.5% | 8.39% (active) | -34.4% (active) | -86% (active) | 20.2% | -38.8% (active) | 5.48% (active) | 46.6% | 1.97% (active) | 3.31% (active) |
| CC12CCCC(CC(=O)c3[nH]c4ccccc4c31)C2 (stereo not drawn) | 26.6% | 13.2% | 27.9% | 24.9% | 22.5% | 6.25% (active) | 37.4% | 36.2% | 53% | 30% | 42.1% | 51.8% | 51.4% | 75.4% | 52.6% | 41.7% | -6.37% (active) | 16.6% | 29.5% |
| CC(=O)Nc1ccc(/C=C/C(=O)c2ccccc2)cc1 | 91.9% | 83.8% | 77.7% | 74.7% | 66.8% | 100% | 96.6% | 93% | 103% | 107% | 112% | 87.5% | 71.3% | 110% | 95.3% | 104% | 73.4% | 31% | 75.5% |
| O=Nc1c(-c2cccc([N+](=O)[O-])c2)nc2ncccn12 | 73.7% | 79.5% | 94.3% | 96.9% | 66.5% | 96.2% | 92.8% | 95.4% | 115% | 85.2% | 108% | 91.5% | -3.03% (active) | 85% | 29.1% |  | 103% | -27.2% (active) | 7.7% (active) |
| COc1ccc(-c2nc(/C=C3/C(=O)Nc4ccc(F)cc43)c3ccccn23)cc1 | 107% | 103% | 101% | 88.3% | 108% | 102% | 106% | 92.7% | 105% | 112% | 123% | 106% | 97% | 116% | 96.5% | 98.2% |  | 93.9% | 91.8% |
| N#Cc1c(-c2ccccc2)cc(-c2ccccc2)n(CC(=O)NO)c1=O | 16.8% | 33.5% | 77% | 52.5% | 34.9% | 14.6% | 64.5% | -90.5% (active) | 75.7% | 34.5% | 41.7% | 47.8% | 25.2% | 73.1% | 43.3% | 20.8% |  | -19.2% (active) | -5.67% (active) |
| O=c1ccn(C2CC(O)C(O)C(CO)O2)c(=O)[nH]1 (stereo not drawn) | 117% | 113% | 110% | 125% | 89.5% | 137% | 105% | 109% | 109% | 145% | 110% | 92.5% | 85% | 121% | 116% | 97% | 118% |  | 102% |
| COc1ccc(-c2nc3sc(-c4cc(OC)c(OC)c(OC)c4)nn3c2/C=C2/C(=O)Nc3ccc(F)cc32)cc1 | -3.94% (active) | -49.9% (active) | 11% | -87.4% (active) | -25% (active) | -39.2% (active) | -26.1% (active) | 17.8% | -72.8% (active) | -10.8% (active) |  | -29.2% (active) | -33.4% (active) | -52.2% (active) | -15.7% (active) | 4.52% (active) | 96.7% | 20.6% |  |
| CC(C)c1ccc2occ(C=C3C(=O)NC(=O)NC3=O)c(=O)c2c1 | 85.8% | 94.7% | 81% | 74.3% | 92% | 97.3% | 82.1% | 87.4% | 99.8% | 93.5% | 117% | 91.5% | 86.6% | 84.6% | 104% | 103% |  | 77.8% | 66.8% |
| N/C(=N\C(N)=N\c1nc2ccccc2s1)c1cccc(Br)c1 | 44.2% | 104% | 90.9% | 38.3% | 63.2% | 94.6% | 84.7% | 33.2% | 94.5% | 106% | 73.2% | 50.7% | 24.7% | 157% | 84.8% | 68.8% |  | 55.8% | 77.6% |
| Cc1ccc(S(=O)(=O)NCCNc2nccc(-c3c(-c4cccc(N)c4)nc4sccn34)n2)cc1 | 92.1% | 91.7% | 104% | 101% | 84.5% | 84.6% | 79.4% | 95% | 107% | 109% | 83.5% | 81% | 70.9% | 116% | 86.4% |  | 92.4% | 95.8% | 88% |
| N/C(=N\C(N)=N\c1nc2ccccc2s1)c1ccncc1 | 35.3% | 27.7% | 69.5% | 71% | 73.9% | 59% | 44.6% | 55.8% | 66.9% | 41% | 78.9% | 72.6% | 64.2% | 109% | 75.8% | 44.9% |  | 63% | 45.2% |
| Cc1ccc(S(=O)(=O)Nc2c(Br)cc(Br)cc2C(N)=O)cc1 | 103% | 128% | 90.2% | 106% | 96.3% | 99.9% | 98.5% | 102% | 100% | 113% |  | 101% | 91.9% | 161% | 101% | 103% | 107% | 95.1% |  |
| COc1ccc(C2C=C(c3ccc(Cl)cc3)N=C3SC=C(C)N32)c(Br)c1 (stereo not drawn) | 25.4% | 4.51% (active) | 78.2% | 49.7% | 60.7% | 48.9% | 58.1% | 16.7% | 38.4% | 68.3% |  | 46.4% | 40.7% | 65.2% | 53% | 49.9% | 90.2% | 7.84% (active) | 29.5% |
| COc1cc2c(=O)n(C3CCCCCC3)c3c4cc[nH]c4ncc3c2cc1OC | 62.9% | 79.9% | 85.1% | 67% | 78.1% | 87.2% | 99.9% | 60.8% | 105% | 90.3% | 91.8% | 55.6% | 81.2% | 96.3% | 70.5% |  | 24.6% | 51.1% | 40.9% |
| Cc1ccc(C(=O)C2=Cc3cc4ccccc4n3Cc3cnnn32)cc1 | 107% | 106% | 93% | 100% | 87.7% | 93.5% | 85.1% | 110% | 102% | 94.4% | 107% | 94.5% | 95.8% | 94.9% | 109% |  | 107% | 103% | 101% |
